The values below come from article PMC4336329 (PLoS ONE, 2015).

The campaign covered roughly 310,000 compounds. About 14,000 (4.5%) showed an effect of 50% or more. The effect is printed as a negative number. The full list was thinned out, with strong results kept by preference.
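Further: peak tail current of the secondary pulse compared with the same well before compound.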

The target of this assay is human ether-à-go-go-related gene (hERG) potassium channel (human, UniProt Q12809). In words: primary screen, population patch clamp on CHO cells stably expressing hERG; higher = less effect of the substance.
human ether-à-go-go-related gene (hERG) potassium channel, sequence (Q12809 whole entry, looked up): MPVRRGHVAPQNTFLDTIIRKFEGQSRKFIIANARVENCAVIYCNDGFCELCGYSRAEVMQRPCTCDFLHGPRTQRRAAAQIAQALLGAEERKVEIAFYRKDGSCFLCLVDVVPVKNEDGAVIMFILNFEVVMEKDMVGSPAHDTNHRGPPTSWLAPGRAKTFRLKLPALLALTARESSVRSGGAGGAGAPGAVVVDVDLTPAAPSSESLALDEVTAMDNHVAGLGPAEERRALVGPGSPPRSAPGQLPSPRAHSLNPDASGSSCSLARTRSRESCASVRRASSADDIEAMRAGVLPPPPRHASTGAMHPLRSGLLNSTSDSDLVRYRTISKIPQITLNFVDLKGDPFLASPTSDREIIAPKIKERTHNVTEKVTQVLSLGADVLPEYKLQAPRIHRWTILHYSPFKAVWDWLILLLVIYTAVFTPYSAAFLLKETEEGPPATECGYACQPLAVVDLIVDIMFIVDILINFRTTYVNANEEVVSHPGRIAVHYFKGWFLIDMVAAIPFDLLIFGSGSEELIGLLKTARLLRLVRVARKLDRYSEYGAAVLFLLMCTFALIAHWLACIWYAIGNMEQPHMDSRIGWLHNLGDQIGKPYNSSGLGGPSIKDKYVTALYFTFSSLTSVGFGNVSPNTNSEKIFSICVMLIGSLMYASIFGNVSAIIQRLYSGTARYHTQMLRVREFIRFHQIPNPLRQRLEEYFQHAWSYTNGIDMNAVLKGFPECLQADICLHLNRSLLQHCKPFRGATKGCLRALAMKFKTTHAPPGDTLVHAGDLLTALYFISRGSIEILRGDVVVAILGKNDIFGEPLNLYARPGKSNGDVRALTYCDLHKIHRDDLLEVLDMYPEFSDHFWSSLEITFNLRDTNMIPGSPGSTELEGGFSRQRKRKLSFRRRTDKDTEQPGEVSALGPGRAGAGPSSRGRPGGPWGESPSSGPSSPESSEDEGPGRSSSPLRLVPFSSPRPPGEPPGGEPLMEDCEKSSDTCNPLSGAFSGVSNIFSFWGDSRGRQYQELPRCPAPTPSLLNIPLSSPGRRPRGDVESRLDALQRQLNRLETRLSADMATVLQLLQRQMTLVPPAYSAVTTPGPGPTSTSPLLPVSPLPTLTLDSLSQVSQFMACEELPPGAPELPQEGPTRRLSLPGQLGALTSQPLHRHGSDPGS
In the case of `CC(C)(C)n1nnnc1C(c1ccc(F)cc1)N1CCC(C(N)=O)CC1.Cl` (centres unmarked), the “hERG current change (%, negative = inhibition) at 10uM” value is given as 11.3%.

As for `Cc1ccc2c(c1)-c1ncc(C(=O)c3cc(Br)ccc3O)cc1CO2`, the “hERG current change (%, negative = inhibition) at 10uM” value was 15.7%.

As for `CCc1nnc(NC(=O)C2CCCN2S(=O)(=O)c2ccccc2)s1` (centres unmarked), the “hERG current change (%, negative = inhibition) at 10uM” value turned out to be 14.8%.

`O=C(NCc1cccnc1)c1cn(-c2ccccc2)nc1-c1cccs1`: the “hERG current change (%, negative = inhibition) at 10uM” value is given as -32%.

As to `CCN(CC)S(=O)(=O)c1cccc(C(=O)OCC(=O)Nc2ccccc2OC(F)F)c1`, the “hERG current change (%, negative = inhibition) at 10uM” value was -7.37%.

Turning to `CCN(CC1CCCO1)C(=O)c1cc(COc2ccc(F)cc2F)on1` (centres unmarked), the “hERG current change (%, negative = inhibition) at 10uM” value is listed as -14.8%.

Take `O=C(CSCc1ccccc1)N=Nc1c(O)[nH]c2ccccc12`: the “hERG current change (%, negative = inhibition) at 10uM” value is given as -19.1%.

Turning to `Cc1ccc(-c2csc(NC(=O)CCNC(=O)c3ccccc3Cl)n2)cc1`, the “hERG current change (%, negative = inhibition) at 10uM” value is given as 1.5%.

On to `CC(C)OCC(O)CN1CCC(Cc2ccccc2)CC1.Cl` (centres unmarked), for which the “hERG current change (%, negative = inhibition) at 10uM” value is on record as -56.9%.

For the compound `Cc1ccccc1CN1C(=O)[C@@H]2Cc3c([nH]c4ccccc34)C(C)(C)N2C1=O`, the “hERG current change (%, negative = inhibition) at 10uM” value is 19%.

With `CC1CCCCN1Cc1c(O)ccc2c(=O)c(-c3nc4ccccc4s3)c(N)oc12` (centres unmarked), the “hERG current change (%, negative = inhibition) at 10uM” value is -60.6%.

Turning to `Cc1ccc(C2(C)NC(=O)N(CC(=O)N(Cc3ccccc3)C(C)(C)C)C2=O)cc1` (centres unmarked), the “hERG current change (%, negative = inhibition) at 10uM” value is reported as -1.1%.

On to `CCN1CCN(Cc2cc(OC)c(OC)cc2[N+](=O)[O-])CC1`, for which the “hERG current change (%, negative = inhibition) at 10uM” value turned out to be 8.59%.

Regarding `O=C(NCc1ccco1)C1CCN(S(=O)(=O)Cc2ccccc2)CC1`, the “hERG current change (%, negative = inhibition) at 10uM” value is -5.29%.

For `COc1ccc(S(=O)(=O)N2CCC(C(=O)NCCN3CCOCC3)CC2)cc1`, the “hERG current change (%, negative = inhibition) at 10uM” value is 14.2%.

`Cl.Nc1nc(N2CCN(C(=O)c3ccco3)CC2)nc2ccccc12`: the “hERG current change (%, negative = inhibition) at 10uM” value turned out to be -49.4%.

Turning to `COc1cc(Nc2nc3ccccc3nc2NS(=O)(=O)c2ccc([N+](=O)[O-])cc2)cc(OC)c1OC`, the “hERG current change (%, negative = inhibition) at 10uM” value came out at -30.4%.

Take `CCCCOc1ccccc1C(=O)NCCCCCC(=O)O`: the “hERG current change (%, negative = inhibition) at 10uM” value is 10.3%.

Regarding `O=C(c1ccccc1)c1ccc2c(c1)OCCOCCOCCO2`, the “hERG current change (%, negative = inhibition) at 10uM” value is recorded as -3.96%.

`CCNC(=O)NC1(C(=O)N2CCC(Cc3ccccc3)CC2)CCCCC1`: the “hERG current change (%, negative = inhibition) at 10uM” value is 21.7%.

`CCCn1c(N)c(C(=O)CSc2nnnn2-c2ccc(O)cc2)c(=O)n(C)c1=O`: the “hERG current change (%, negative = inhibition) at 10uM” value stood at 5.2%.

On to `CC1CCN(c2nc3ccccc3n2CC(=O)c2ccccc2)CC1`, for which the “hERG current change (%, negative = inhibition) at 10uM” value is 56%.

On to `O=C(NC1CCCC1)C(c1ccncc1)N(C(=O)c1csnn1)c1ccc(Cl)cc1` (centres unmarked), for which the “hERG current change (%, negative = inhibition) at 10uM” value was -10.4%.

In the case of `Cl.Oc1cccc(Nc2c3ccccc3nc3ccccc23)c1`, the “hERG current change (%, negative = inhibition) at 10uM” value is -17.6%.

For the compound `Cn1c(=O)c2c(nc(N/N=C/c3ccncc3)n2Cc2ccccc2)n(C)c1=O`, the “hERG current change (%, negative = inhibition) at 10uM” value is -28.8%.

As for `CC(=O)c1ccccc1OCC(O)CN1CCN(CCN2C(=O)c3cccc4cccc(c34)C2=O)CC1` (centres unmarked), the “hERG current change (%, negative = inhibition) at 10uM” value is recorded as -73.3%.

Consider `CCC(=O)c1ccc(N2CCN(C(=O)c3cccs3)CC2)c(F)c1`, for which the “hERG current change (%, negative = inhibition) at 10uM” value is -51.6%.

`Clc1ccc(-c2noc(CN(Cc3ccccn3)CC3CCCO3)n2)cc1` (centres unmarked): the “hERG current change (%, negative = inhibition) at 10uM” value was -28.5%.

Regarding `CCOc1ccc(NC(=S)NCCCN2CCOCC2)cc1`, the “hERG current change (%, negative = inhibition) at 10uM” value is reported as 10.7%.

With `CN(CCOc1ccccc1)C(=O)c1ccc(N2CCCC2)c([N+](=O)[O-])c1`, the “hERG current change (%, negative = inhibition) at 10uM” value is recorded as -27.5%.

Turning to `Br.Oc1ccc(C2CNCCc3c2cc(O)c(O)c3Cl)cc1` (centres unmarked), the “hERG current change (%, negative = inhibition) at 10uM” value is reported as -3.12%.

For `CCOc1ccc(NC(=O)Cn2nc(C(N)=O)c3ccccc3c2=O)cc1S(=O)(=O)N1CCCC1`, the “hERG current change (%, negative = inhibition) at 10uM” value is given as 0.537%.

In the case of `Cc1ccc(S(=O)(=O)N2CCN(c3ccc(C(=O)N4CCOCC4)cc3[N+](=O)[O-])CC2)cc1`, the “hERG current change (%, negative = inhibition) at 10uM” value is -59%.

For `COc1ccc(-n2c(-c3ccc(Br)cc3)c[n+]3c2SC(C)C3)cc1.[Br-]` (centres unmarked), the “hERG current change (%, negative = inhibition) at 10uM” value is reported as -72.6%.

`Cc1cccc(Nc2nc(N)nc(CN3CCC(C)CC3)n2)c1C`: the “hERG current change (%, negative = inhibition) at 10uM” value was -37.6%.

With `CCOc1ccc(NC(=O)CSc2nnc(C)n2Cc2ccccc2)cc1`, the “hERG current change (%, negative = inhibition) at 10uM” value is reported as -16.4%.

With `Oc1ccc(-c2[nH]ncc2-c2cccc3cccnc23)c(O)c1`, the “hERG current change (%, negative = inhibition) at 10uM” value is given as 32.1%.

For `O=S(=O)(NCc1ccco1)c1cccc(S(=O)(=O)N2CCCCC2)c1`, the “hERG current change (%, negative = inhibition) at 10uM” value is reported as -32.2%.

Consider `Cc1ccc(CN2CCN(C(=O)CCc3ccccc3)CC2)cc1`, for which the “hERG current change (%, negative = inhibition) at 10uM” value is -19.1%.

On to `O=C(COc1ccccc1Cl)Nc1ccc2c(c1)OCO2`, for which the “hERG current change (%, negative = inhibition) at 10uM” value is 11.1%.

Consider `Cc1ccc(OCC(=O)Nc2ccccc2F)cc1`, for which the “hERG current change (%, negative = inhibition) at 10uM” value was -0.548%.

Consider `CCOC(=O)c1ccc2ncc(C(=O)OCC)c(NCCN(C)C)c2c1`, for which the “hERG current change (%, negative = inhibition) at 10uM” value is -69.5%.

Take `O=C(c1ccc2c(c1)OCO2)N1CCN(c2cccc(C(F)(F)F)c2)CC1`: the “hERG current change (%, negative = inhibition) at 10uM” value was -53.8%.

On to `O=C(NCc1ccco1)C1CCN(C(=O)c2ccc(Cl)cc2Cl)CC1`, for which the “hERG current change (%, negative = inhibition) at 10uM” value is on record as -0.217%.
